Only some compounds are listed: those with a hit (about 17% of all), similar ones and a draw of the others.
TDP1 cell noCPT = qHTS for Inhibitors of human tyrosyl-DNA phosphodiesterase 1 (TDP1): qHTS in cells in absence of CPT. DT40 Tdp1-/- hTDP1 cells, no CPT, ATP luminescence, 48 h. Potency, µM (top dose mostly 46.2 µM), for the others: at the top dose activity change, negative = growth inhibition, hits mostly inhibitors. hit rate 15% among 420,000; also: % is scaled to controls: 0 for no effect and ±100 for the full control effect; nearly all actives have a fitted effect of over 55% in size
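Stably hTDP1-transfected Tdp1-null chicken DT40 cells were treated with library compounds minus camptothecin and grown for at least 48 hr at 37 °C, after which cellular ATP was quantified by luminescence.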
HepG2 viability = qHTS for Inhibitors of TGF-b: Cytotox Counterscreen; hit rate 0.76% among 410,000; HepG2 CAGA-GFP viability, ATP luminescence, 18 h; Potency, µM (top dose mostly 46.1 µM), inactives show at the top dose activity change, negative = cytotoxicity, most hits filed as cytotoxic
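HepG2 CAGA-GFP cells (1000/well, DMEM with 1% FBS) received compound, then TGF-beta at 500 pg/mL final, and were incubated 18 hours at 37 degrees C. Viability was read by CellTiter-Glo luminescence. Media-only wells were set as complete cell-killing and DMSO as no toxicity.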
TDP1 cell CPT = qHTS for Inhibitors of human tyrosyl-DNA phosphodiesterase 1 (TDP1): qHTS in cells in presence of CPT | chicken DT40 Tdp1-/-;hTDP1 cells + 20 nM CPT, ATP luminescence, 48 h | Potency, µM (top dose mostly 46.2 µM), for the others: at the top dose activity change, negative = growth inhibition, usual class: inhibitors | hit rate 12% among 420,000; also: % is scaled to controls: 0 for no effect and ±100 for the full control effect; nearly all actives have a fitted effect of over 55% in size
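Chicken DT40 Tdp1-/- cells stably complemented with human TDP1 were seeded at 400 cells/well in medium containing 20 nM camptothecin, exposed to pin-transferred compounds, and grown at 37 °C for at least 48 hr. Viability was read as ATP luminescence.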
TGFb inhibitor = qHTS for Inhibitors of TGF-b; HepG2 CAGA-GFP TGF-b/SMAD3 reporter, GFP fluorescence, 18 h; TGF-beta stimulated, 500 pg/mL final; Potency, µM (series often up to 46.1 µM), without a hit: at the highest dose activity, negative = inhibition, usual class: inhibitors; AID 588855, 2011; hit rate 1.2% among 410,000; also: % is scaled to controls: 0 for no effect and ±100 for the full control effect; nearly all actives have a fitted effect of over 65% in size
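Cell-based qHTS in HEPG2 carrying a CAGA-GFP Smad reporter; compounds added before 500 pg/mL final TGF-beta, 18 h incubation at 37 degrees C, GFP fluorescence quantified per cell by imaging cytometry.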
ATXN2 expr inh = Primary qHTS for Inhibitors of ATXN expression. Potency, µM (highest dose often 57 µM), for the others: at the top dose activity change, negative = inhibition, usual class: inhibitors. hit rate 0.72% among 360,000. HEK-293 ATXN2-luciferase reporter, luminescence, 24 h. AID 1745845, 2022; also: % is scaled to controls: 0 for no effect and ±100 for the full control effect; nearly all actives have a fitted effect of over 55% in size
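qHTS (up to 57 uM final) was run with 24 h compound exposure of reporter cells at 37 °C. Each well was multiplexed: SteadyGlo luminescence measured ATXN2-luciferase expression after a fluorogenic Gly-Phe-AFC viability readout (25 uM final).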
ATXN viability = Viability Counterscreen for Primary qHTS for Inhibitors of ATXN expression; Potency, µM (titrated, usually from 56.7 µM), hits mostly cytotoxic; hit rate 0.49% among 400,000; S2 cells (HEK-293 line with an ATXN2-luciferase reporter) viability, CellTiter-Fluor protease fluorescence, 24 h; also: nearly all actives have a fitted effect of over 40% in size
Active calls of the source: *; i = inactive; ? = inconclusive; / = no result given. Calls follow the shape of the dose curve; as a rule, active = well fitted curve in the direction sought with a large enough effect; inconclusive = small, poorly fitted or top-dose-only effect, or another doubt; inactive = no such curve, though single readings can be large; an effect the other way counts as inactive or inconclusive. Potency is read from the fitted curve at half-maximal effect.

SMILES	TDP1 cell noCPT	HepG2 viability	TDP1 cell CPT	TGFb inhibitor	ATXN2 expr inh	ATXN viability
Cc1ccc(C2c3c(-c4ccccc4O)n[nH]c3C(=O)N2Cc2ccncc2)cc1 (centres undefined)	23µM*	-52%	?	-19%	-29%	?
Cc1ccc(S(=O)(=O)N2CCN(c3nc(-c4cncnc4)nc4ccccc34)CC2)cc1	10µM*	/	8.9µM*	/	/	/
COc1cc(C(=O)NNC2=NC(C)(C)Cc3cc(C)c(C)cc32)cc(OC)c1OC	-13%	2%	-44%	-5%	-19%	i
O=C(Nc1ccc2nc3n(c(=O)c2c1)CCCCC3)c1cc([N+](=O)[O-])ccc1F	2.6µM*	13µM*	6.5µM*	?	?	/
CCC(C)c1ccccc1OCCCNC1CCCC1 (centres undefined)	18µM*	-50%	?	?	/	i
O=C(Cc1ccsc1)Nc1ccccc1F	-20%	-3%	12%	1%	21%	i
CCC1=Nc2cc(C(=O)NCCN3CCOCC3)ccc2Sc2ccc(Br)cc21	1%	-10%	-25%	20%	7%	i
COc1ccc(C[C@H]2CN3C(=NC[C@@H]3Cc3ccc(O)cc3)N2C[C@H](C)NC(=O)c2ccc(C)c(Br)c2)cc1	21µM*	18µM*	4.6µM*	22µM*	?	22µM*
COc1ccccc1NC(=O)C(=O)NCC(c1ccc2c(c1)OCO2)N1CCOCC1 (centres undefined)	?	4%	?	5%	6%	i
Cc1csc(NC(=O)c2ccc3ccccc3n2)n1	?	-34%	?	-11%	82%	i
Cc1onc(-c2ccccc2Cl)c1C(=O)O/N=C(\N)c1ccc([N+](=O)[O-])o1	23µM*	-118%	18µM*	?	/	?
CCNC(=S)NNC(=O)CCn1cc(C)cn1	-23%	8%	-7%	-4%	-4%	i
COc1ccccc1CNC(=O)COC(=O)C1CCN(S(=O)(=O)c2ccc(C)c(C)c2)CC1	0%	10%	1%	-1%	-10%	i
Cn1nc(-c2ccccc2F)c2cc(C(=O)N3CCN(C(=O)c4ccco4)CC3)sc21	?	-2%	29µM*	?	72%	i
Cc1cccn2c(CNCC3(c4ccccc4)CCCC3)c(C(=O)N3CCOCC3)nc12	10µM*	-5%	13µM*	-1%	-21%	i
Cc1ccccc1COC[C@H](CC(C)C)N1CCN(C(=O)c2cccc(C(F)(F)F)c2)CCC1=O	13µM*	-2%	16µM*	2%	-22%	?
CCc1nc2c(OCCn3cccc3)cccn2c1N(C)C(=O)C1CC1	?	-1%	-22%	12%	-2%	i
CN1CCN(S(=O)(=O)c2ccc(NC(=S)NC(=O)c3ccc(Cl)cc3)cc2)CC1	?	-14%	?	1%	-17%	?
CCCCc1c(C)[nH]c2c(OC)cccc2c1=S	?	-13%	-7%	-19%	/	/
CC(=O)Nc1ccc(NC(=O)COC(=O)c2ccccc2OCc2cccc(Br)c2)cc1	-19%	8%	-26%	-5%	/	/
CCOC(=O)Nc1ccc2c(c1)N(C(=O)CCN1CCOCC1)c1ccccc1S2=O (centres undefined)	5.8µM*	-95%	3.7µM*	0%	0%	?
O=C(COC(=O)CNC(=O)c1ccc(Cl)c([N+](=O)[O-])c1)NC(=O)CN1CCCC1=O	16%	-1%	19%	-1%	4%	i
Cc1nn(-c2ccccc2)c(C)c1NC(=O)COc1ccc(C#N)cc1	12µM*	-11%	?	-1%	-2%	i
Cc1cccc(C(=O)N=c2c(C#N)cc3c(=O)n4cccc(C)c4nc3n2Cc2ccco2)c1	?	13%	21µM*	?	-25%	i
O=C(CN1C(=O)NC(Cc2c[nH]c3ccccc23)C1=O)Nc1ccc(F)c(F)c1F (centres undefined)	?	-12%	-25%	-11%	/	/
SMILES	TDP1 cell noCPT	HepG2 viability	TDP1 cell CPT	TGFb inhibitor	ATXN2 expr inh	ATXN viability
CCN(CC)C(=O)COc1ccc2oc(C)c(C(=O)OC)c2c1	?	-29%	3%	-1%	2%	i
CC(C)(C)n1ncc2c(=O)n(Cc3ccc(C#N)cc3F)cnc21	/	-8%	/	-8%	/	/
CCOC(=O)c1ccc(NC(=O)CSc2nnc(CC)o2)cc1	9%	-1%	-4%	-1%	-11%	i
CCOc1ccccc1NC(=O)c1ccc(C(=O)Nc2ccccc2OCC)cc1	-12%	4%	-11%	32%	10%	i
CCOC(=O)c1c(CN2CCOCC2)n(-c2ccccc2)c2cc(Br)c(OC)cc12	21µM*	-6%	16µM*	?	-12%	i
CCC(=O)Nc1ccc(CC)cc1-c1nc2ccccc2n(CC(=O)Nc2cccc(Cl)c2)c1=O	?	-25%	21µM*	-17%	/	/
N#Cc1ccsc1NC(=O)CN1CCN(c2ccccn2)CC1	-22%	-14%	-13%	15%	7%	i
COc1cccc(CNC(=O)c2ccc3c(c2)nc2n3CCC(C)C2)c1 (centres undefined)	-21%	-1%	-12%	-6%	/	/
CCN(c1ccccc1)S(=O)(=O)c1cccc(C(=O)N(C)CC(=O)Nc2ccc(F)c(F)c2F)c1	18µM*	-6%	15µM*	-26%	-14%	i
O=S(=O)(c1ccccc1)N1N=C(c2ccccc2)CC1c1ccccc1F (centres undefined)	?	-3%	16µM*	-1%	-5%	i
Cc1ccc(N=Cc2cccc(O)c2O)c(C)c1	?	-61%	20µM*	?	/	/
O=S(=O)(c1cccc(Cl)c1)N1CCN(c2nc(-c3ccccc3)nc3ccccc23)CC1	?	5%	?	1%	/	/
COc1ccc(Nc2nc(N3CCCC3)nc(N3CCCC3)n2)c(OC)c1	?	-5%	?	?	-17%	i
Cc1ccc(-n2c(C)nc3c(cnn3-c3ccccc3)c2=O)cc1	/	-26%	/	-7%	8%	i
O=C(c1ccccc1)c1ccc(-n2ccnc2)c([N+](=O)[O-])c1	21µM*	-35%	-26%	0%	-12%	i
COc1ccc(NCc2cccn2-c2nnc(N3CCCCC3)s2)cc1OC	16µM*	-22%	?	-4%	5%	i
